Experimental data reported in PubChem BioAssay AID463173 (ICCB-Longwood Screening Facility, Harvard Medical School, 2010).
Screen size: about 52,000 compounds; about 1,700 (3.3%) were called active. No stated cut-off is given here; in the data, active means survival mostly below about 52% (no sharp cut-off); inactive means mostly above about 56%. The sample as a whole holds a higher share of actives than the screen did.

What follows are molecules tested on Wild type (assay: growth inhibition of S. aureus wild type versus tarO mutant, primary screen, teichoic acid synthesis inhibitors, RN4220, OD600 (AID 463173)). Conditions: S. aureus RN4220 wild type/DeltatarO growth, OD600, 18 h, hits give low values, screened at 18.75 µg/mL (by protocol).

| SMILES | survival |
| --- | --- |
| COc1ccc(CNC(=O)C(=O)NCC(c2ccc3c(c2)OCO3)N2CCOCC2)cc1 (centres undefined) | 80% (inactive) |
| CC(=O)N1CCc2cc(S(=O)(=O)NC(Cc3ccccc3)C(=O)Nc3ccc(Cl)cc3)ccc21 (centres undefined) | 89% (inactive) |
| O=C1CC2C(=O)NCCN2C(=NC(=O)c2ccc(Cl)cc2)N1 (centres undefined) | 100% (inactive) |
| CN(Cc1ccccc1)c1nc(-c2ccc(F)cc2)cc(C(F)(F)F)n1 | 80% (inactive) |
| CCCCN(C(=O)CCn1c(=O)oc2ccccc21)c1ccccc1 | 71% (inactive) |
| CCOc1ccc(NC(=O)CN2CCN(CC(=O)Nc3ccccc3OCC)CC2)cc1 | 81% (inactive) |
| O=C(Nc1ccc(C(=O)N2CCN(c3ccc(F)cc3)CC2)cc1)c1nsc2ccccc12 | 55% (inactive) |
| CCCCSc1nnc2c(n1)OC(c1ccc(Br)s1)Nc1ccccc1-2 (centres undefined) | 9% (active) |
| CCCCCn1c(C(C)NC(=O)c2ccccc2)nc2ccccc21 (centres undefined) | 77% (inactive) |
| CCCCc1nn2c(=O)cc(COC(=O)c3ccccc3C)nc2s1 | 72% (inactive) |
| Cc1ccc2oc3c(c(=O)c2c1)C(c1ccccc1F)N(CCCN1CCOCC1)C3=O (centres undefined) | 71% (inactive) |
| Cc1cccc(CC(=O)NC2CC(=O)N(c3ccccc3)C2)c1 (centres undefined) | -6% (active) |
| COc1ccc(S(=O)(=O)c2cc3cc(OC)ccc3oc2=O)cc1 | 76% (inactive) |
| CC(C)(C)c1ccc(C(=O)NCC(c2ccco2)S(=O)(=O)c2ccc(F)cc2)cc1 (centres undefined) | 131% (inactive) |
| O=C(c1ccccc1)N1CCc2cc(CNS(=O)(=O)c3ccc(Cl)s3)ccc21 | 66% (inactive) |
| COc1ccc(NS(=O)(=O)c2ccc3[nH]c4c(c3c2)CCCC4)c(OC)c1 | 99% (inactive) |
| CCCC(=O)Nc1cccc(-c2cn3c(C)csc3n2)c1 | -6% (active) |
| CC1=C(c2ccc(C(C)C)cc2)S(=O)(=O)N=C1N1CCC(C(=O)NCc2ccccc2)CC1 | -3% (active) |
| CCCCSc1nc(-c2ccc(OC)cc2)ccc1C#N | 28% (inactive) |
| COc1cc(OC)c(NC(=O)c2c(C)oc3nc(C)nc(N4CCOCC4)c23)cc1Cl | 81% (inactive) |
| Cc1ccc(Cl)cc1N1CCN(C(=O)c2ccc3nc(N4CCC(C)CC4)sc3c2)CC1 | 16% (inactive) |
| Cc1ccc2nc(COc3ccccc3NC(=O)c3ccccc3F)cc(=O)n2c1 | 80% (inactive) |
| O=C(Cn1cnc2nc3c(cc2c1=O)CCCC3)N1CCN(c2cccc(C(F)(F)F)c2)CC1 | 14% (active) |
| COc1ccccc1C(=O)Nc1cccc(C(=O)OCc2cc(=O)n3ccsc3n2)c1 | -6% (active) |
| CCCN(CCC)C(=O)CSc1c2c(nc3ccc(Cl)cc13)CCCC2 | 52% (inactive) |
| COCCCNC(=O)c1ccc(Cn2c(=O)c3ccccc3n(CC(=O)Nc3ccc(C)cc3C)c2=O)cc1 | 100% (inactive) |
| CN(CCCNC(=O)Cn1ncc2c([nH]c3ccccc32)c1=O)Cc1ccccc1 | 73% (inactive) |
| Cc1ccc2oc(-c3ccc(Cl)c(NC(=O)c4cc5ccccc5o4)c3)nc2c1 | 66% (inactive) |
| Cc1nn(-c2ccccc2)c(OC(=O)C(C)(C)C)c1Sc1ccccc1 | 51% (inactive) |
